High-throughput results deposited in PubChem by several laboratories.
Sampled rows, rich in hits. Any-hit rate of the full collection: about 4.2%.
esBAF inh: inhibitors of esBAF chromatin remodeling in mouse ES cells; 2% of 350,000 active; AID 602393; reporter increase, % at 12.5 µM; Bmi1-luciferase knock-in reporter, 24 h; 100% = twice the neutral-well signal; in the data active = activation above about 40%; inconclusive = no clear call, values can overlap the other calls;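 note: 0% = median of the plate's neutral control wells and 100% = double that signal; a rise in the Bmi1 reporter signal indicates esBAF inhibition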
hcDAF12 agonist: activators of H. contortus DAF-12 nuclear receptor; HEK293 hcDAF-12 lit1-tk-luc reporter, luminescence; 0% DMSO, 100% Δ7-dafachronic acid; activation, % at 6.8 µM; 1.4% of 370,000 active; AID 652067;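 active = activation above the mean of all tested compounds plus 3 SD, cut at about 5.5% in these data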;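 note: 100% = response to 3 µM Δ7-dafachronic acid high control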
hgDAF12 agonist: hgDAF-12 agonism, primary luciferase screen. HEK293 GAL4-hgDAF12 UAS-luciferase reporter, agonist luminescence; normalized to butyrate control. activation, % at 6.8 µM. 1.8% of 370,000 active. AID 687014;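 active = activation above a cutoff set at the mean of all screened compounds plus 3 SD, cut at about 10% in these data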;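 note: 0% = DMSO wells and 100% = sodium butyrate wells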
ssDAF12 agonist: S. stercoralis DAF-12 activation, primary screen. HEK293 ssDAF-12/GRIP1 lit1-tk-luc reporter, luminescence; % of 3 µM dafachronic acid response. activation, % at 6.8 µM. 1% of 370,000 active. AID 652126;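 active = activation above the mean over all tested compounds plus 3 SD, cut at about 0.9% in these data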;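 note: 0% = DMSO-only wells and 100% = 3 µM delta7-dafachronic acid wells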
Wnt act: Wnt/beta-catenin pathway activation | Wnt/beta-catenin reporter cell assay, activator, plate reader | activation, % at 9.35 µM | 1.2% of 300,000 active | AID 743398; in the data active = activation above about 30%, passing the limit was not always enough; inconclusive = no clear call, values can overlap the other calls;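 note: 0% = neutral control wells and 100% = positive control wells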
DAX1 inh: blocks DAX1 repression of SF-1 activated StAR promoter; inhibition, % at 6.8 µM; HEK293T StAR-luciferase reporter, SF-1/DAX-1 repression relief; 1.1% of 370,000 active;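 active = inhibition above the mean over all tested compounds plus 3 SD, cut at about 3.6% in these data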;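 note: 0% = DAX-1 cells with DMSO and 100% = cells lacking DAX-1 with DMSO; higher inhibition means more luminescence from relief of DAX-1 repression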
* = called active by the depositor; ? = inconclusive; nt = not tested or not shown.

SMILES | esBAF inh | hcDAF12 agonist | hgDAF12 agonist | ssDAF12 agonist | Wnt act | DAX1 inh
Fc1ccccc1-c1cc2ncccc2cn1 | 30 | 1 | 7 | -1 | 34* | 0
CCN1[C@@H]2c3ccc(C4=CCCCC4)c(=O)n3C[C@H]1[C@H](CO)[C@H]2C(=O)N1CCOCC1 | -2 | nt | nt | nt | nt | nt
COc1ccc(S(=O)(=O)Nc2ccc3c(c2)C(=O)N([C@@H](C)CO)C[C@H](C)[C@@H](CN(C)S(=O)(=O)c2c(C)noc2C)OCCCC[C@H](C)O3)cc1 | 1 | nt | nt | nt | nt | nt
O=C(NC(=S)NC1CCCCC1)c1ccc(F)cc1 | 60* | 3 | 7 | 0 | 21 | 1
O=C(COC(=O)c1ccccc1Br)NC1CCCC1 | 50* | 0 | 5 | 0 | -6 | 1
COC(=O)c1ccc(N=NNc2ccccc2)cc1 | 1 | 4 | 11* | 0 | nt | 4.1*
O=C(Nc1ccc(N2CCOCC2)c(Cl)c1)c1ccco1 | 1 | 5 | 12* | 0 | nt | 3.7*
COc1ccc(OCc2ccc(C(=O)O)cc2)cc1 | 51* | 2 | 8 | 0 | nt | 1
CCOc1ccc2nc(/N=C/c3c(C)[nH]n(-c4ccc(C)cc4)c3=O)sc2c1 | nt | 4 | 7 | 0 | 11 | 1
O=C(CCN1C(=O)S/C(=C\C=C\c2ccccc2)C1=O)Nc1ccc(O)cc1 | 93* | 0 | 12* | 0 | 21 | 0
CSc1cccc(N2CC(C(=O)NCCN3C(=O)S/C(=C\c4cccnc4)C3=O)CC2=O)c1 (configuration not stated) | -1 | -1 | 3 | -1 | 1 | 2
CNC[C@H]1OCCCC[C@H](C)Oc2ccc(NC(=O)NC3CCCCC3)cc2C(=O)N([C@@H](C)CO)C[C@@H]1C | -4 | nt | nt | nt | nt | nt
COc1cc(NC(=O)c2ccccc2)c(OC)cc1Cl | -5 | 5.8* | 4 | 0 | nt | 0
CO[C@H]1CN(C)C(=O)c2ccc(NC(=O)c3nc4ccccc4s3)cc2OC[C@H](C)N(Cc2cncnc2)C[C@H]1C | 9 | nt | nt | nt | nt | nt
CCOC(=O)/C(=N\Nc1cc(Cl)ccc1Cl)N1CC(C)OC(C)C1 (configuration not stated) | -13 | -1 | 4 | -2 | -3 | 0
Cc1noc(C)c1NC(=O)N(C)C[C@H]1Oc2ccc(NC(=O)CCN3CCOCC3)cc2CC(=O)N([C@H](C)CO)C[C@@H]1C | 2 | nt | nt | nt | nt | nt
Cc1ccc2nc(-c3ccccc3)c(Cc3ccsc3)n2c1 | nt | 1 | 10 | 2.1* | 22 | 3
COC(=O)[C@@H]1[C@@H](CO)[C@@H]2Cn3c(ccc(-c4ccc(F)cc4)c3=O)[C@@H]2N1C(=O)C1CCC1 | 0 | nt | nt | nt | nt | nt
COc1ccc(Cl)cc1NC(=O)COC(=O)CCc1cc(OC)c(OC)c(OC)c1 | -7 | -2 | -3 | -2 | 11 | 0
CCN(C(=O)COC(=O)CCS(=O)(=O)c1ccccc1)c1c(N)n(Cc2ccccc2)c(=O)[nH]c1=O | 1 | 0 | 0 | -1 | 39* | 2
Fc1ccc(N/N=C/C=C/c2ccccc2)c(F)c1 | 51* | 4 | 7 | 0 | 12 | 1
COc1ccccc1S(=O)(=O)N[C@H]1C=C[C@H](CC(=O)N2CCCCC2)O[C@@H]1CO | -1 | nt | nt | nt | nt | nt
COc1cnn(-c2ccc(C)cc2)c(=O)c1Cl | 25 | 3 | 12* | -1 | 7 | 1
COc1cc(NC(=O)CC(C)C)ccc1NC(=O)c1ccco1 | 23 | 0 | 5 | -1 | -1 | 2
O=C(/C=N/NC(=O)c1ccccc1Br)c1ccccc1 | nt | 1 | 8 | 0 | 11 | 1
SMILES | esBAF inh | hcDAF12 agonist | hgDAF12 agonist | ssDAF12 agonist | Wnt act | DAX1 inh
COc1ccccc1S(=O)(=O)N[C@H]1CC[C@@H](CCNC(=O)C2CCCC2)O[C@H]1CO | 4 | nt | nt | nt | nt | nt
O=C(CCNC(=O)c1ccccc1Cl)Nc1nc2ccccc2s1 | nt | 6.4* | 9 | 1 | 13 | 3
CCc1ccc(-c2nc(CCl)cs2)cc1 | 28 | 6 | 12* | 0 | 8 | 3
Clc1ccc(/C=N/Nc2nc(Cl)nc3ccccc23)cc1 | 58* | 4 | 10 | -1 | nt | 2
Cc1noc(C)c1NC(=O)N(C)C[C@H]1Oc2ncc(C#CCN(C)C)cc2C(=O)N([C@H](C)CO)C[C@H]1C | -3 | nt | nt | nt | nt | nt
CCOc1ccc(OCc2ccc(C(=O)NCc3ccncc3)o2)cc1 | 10 | 0 | 3 | 0 | nt | -1
COC(=O)c1ccc(NC(=O)CN(c2ccc(OC)cc2)S(C)(=O)=O)cc1 | nt | 3 | 12* | -1 | nt | 1
CC(CNC(=O)c1ccccc1Cl)c1ccccc1 (configuration not stated) | 48* | 1 | 6 | 0 | 7 | 0
O=C(Nc1ccc(-c2cn3ccsc3n2)cc1)C1CC1 | 38 | 2 | 10 | 0 | 42* | 3
O=C(C[C@@H]1C[C@H]2c3cc(NC(=O)CC4CC4)ccc3O[C@H]2[C@@H](CO)O1)NCCc1ccccc1 | -1 | nt | nt | nt | nt | nt
N/C(=N\OC(=O)c1ccc2c(c1)OCO2)c1cccc(Br)c1 | 67* | 2 | 6 | 0 | 17 | 1
C/C=C/c1ccc2c(c1)O[C@H](CN(C)C(=O)c1ccc(F)cc1)[C@H](C)CN([C@H](C)CO)S2(=O)=O | 2 | nt | nt | nt | nt | nt
COc1ccc(OC)c(-c2nc(C(=O)NCCCN3CCOCC3)cc3c2[nH]c2ccccc23)c1 | 8 | 4 | -2 | 1.0* | -2 | 1
Fc1ccccc1NC(=S)NCCc1ccc(Cl)cc1 | 59* | 0 | 8 | 0 | 21 | 2
CC(C)c1ccc(C2c3[nH]c4ccccc4c3C[C@H]3C(=O)N(c4ccccc4C(=O)N4CCC(C(=O)O)CC4)C(=O)N23)cc1 (some centres not stated) | 8 | 5.8* | 4 | -1 | -1 | 0
Cc1cc(C(=O)Nc2ccc3[nH]ccc3c2)no1 | 26 | 3 | 11* | 0 | 59* | 1
Oc1ccccc1N=Cc1c(O)ccc2ccccc12 | -4 | 5.9* | -3 | 1 | 4 | -1
c1ccc(-c2ncc(CSc3nncn3-c3ccccc3)s2)cc1 | nt | 0 | 0 | -1 | nt | -1
NC(=O)C1CCCN(C(=S)NCc2ccc3c(c2)OCO3)C1 (configuration not stated) | nt | -1 | 1 | -1 | 2 | 0
COc1ccc(CNC(=O)C[C@H]2C=C[C@@H](NC(=O)Nc3ccc4c(c3)OCO4)[C@H](CO)O2)cc1 | -2 | nt | nt | nt | nt | nt
CN(C)c1ccc(/C=N/Nc2cccc(C(=O)O)c2)cc1 | -74 | 5 | 12* | 0 | 13 | 1
CC(C)NC(=O)Nc1ccc2c(c1)C(=O)N([C@@H](C)CO)C[C@@H](C)[C@H](CN(C)CC1CCCCC1)O2 | 0 | nt | nt | nt | nt | nt
